Eight molecules from ChEMBL document CHEMBL5606458, “ASAP - ZIKV NS2B-NS3 protease fluorescence single point” (2024) can be followed below.

This test deals with Nonstructural protein 3 (Zika virus) (UniProt A0A024AXB9).

The whole screen tested about 2,700 compounds, of which about 160 (5.9%) showed an effect of 50% or more. This is one part of a sample in which strong results are shown more often than they occur.

Chain of Nonstructural protein 3 (Zika virus) (A0A024AXB9 as listed by the source): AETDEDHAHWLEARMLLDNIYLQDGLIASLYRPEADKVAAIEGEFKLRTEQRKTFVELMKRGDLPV

Turning to `O=C(Nc1cccc(N2CCNCC2)c1)c1cccc2ncccc12`, the inhibition by setting is: (PRVABC59, Concentration 49.5 uM, Number of replicates 2.0, Standard deviation 0.4660025311194914 %) 12.8%; (PRVABC59, Concentration 99.01 uM, Number of replicates 2.0, Standard deviation 1.8240670503820091 %) 21.1%; (PRVABC59, Concentration 198.0 uM, Number of replicates 2.0, Standard deviation 0.426059457023535 %) 34.4%.
For `CCn1ccnc(N2CC[C@@H](Cc3ccncc3)C2)c1=O`, the inhibition came out at 18.6% (PRVABC59, Concentration 50.0 uM, Number of replicates 2.0, Standard deviation 17.324672814645545 %); 12.9% (PRVABC59, Concentration 100.0 uM, Number of replicates 2.0, Standard deviation 1.6917913579666908 %); 23.1% (PRVABC59, Concentration 200.0 uM, Number of replicates 2.0, Standard deviation 5.92774721773736 %).
`CC(C)c1cc(CN2CCC3(CC2)C(=O)NCc2ccccc23)n[nH]1`: the inhibition by setting is: (PRVABC59, Concentration 49.5 uM, Number of replicates 2.0, Standard deviation 2.3847652893231714 %) 1.4%; (PRVABC59, Concentration 99.01 uM, Number of replicates 2.0, Standard deviation 4.553677158798315 %) 2.83%; (PRVABC59, Concentration 198.0 uM, Number of replicates 2.0, Standard deviation 2.2809894644583135 %) 6.37%.
Consider `O=S(=O)(c1c[nH]c2ccccc12)N1CCC(c2cnc3ccc[nH]c2-3)CC1`, for which the inhibition was determined as 34% (PRVABC59, Concentration 49.5 uM, Number of replicates 2.0, Standard deviation 0.9724228784365659 %); 36.4% (PRVABC59, Concentration 99.01 uM, Number of replicates 2.0, Standard deviation 0.1115050511195736 %); 29% (PRVABC59, Concentration 198.0 uM, Number of replicates 2.0, Standard deviation 2.3986425606638684 %).
`CCn1ccnc(N2CC[C@H](c3ccc(OC)nc3)C2)c1=O` yielded an inhibition (PRVABC59, Concentration 50.0 uM, Number of replicates 2.0, Standard deviation 2.450630192539874 %) of 10.5%; an inhibition (PRVABC59, Concentration 100.0 uM, Number of replicates 2.0, Standard deviation 0.40502109894604904 %) of 17.9%; an inhibition (PRVABC59, Concentration 200.0 uM, Number of replicates 2.0, Standard deviation 0.08715563662307181 %) of 30.5%.
With `CN(CCS(N)(=O)=O)C(=O)c1cc(Cl)ccc1NS(=O)(=O)c1ccc(Oc2ccccc2Cl)cc1`, the inhibition is, setting by setting: (PRVABC59, Concentration 49.5 uM, Number of replicates 2.0, Standard deviation 4.192376018410405 %) 8.99%; (PRVABC59, Concentration 99.01 uM, Number of replicates 2.0, Standard deviation 3.3291863073712813 %) 17.3%; (PRVABC59, Concentration 198.0 uM, Number of replicates 2.0, Standard deviation 0.7795966632269805 %) 72.5%.
As to `CCCCCNC(=O)c1cc(Cl)ccc1NS(=O)(=O)c1ccc(Oc2ccccc2Cl)cc1`, the inhibition was 30.5% (PRVABC59, Concentration 49.5 uM, Number of replicates 2.0, Standard deviation 0.82866638448688 %) and 14.2% (PRVABC59, Concentration 99.01 uM, Number of replicates 2.0, Standard deviation 0.1903473061675686 %).
Take `CCCN(C)C(=O)c1cc(Cl)ccc1NS(=O)(=O)c1ccc(Oc2ccccc2Cl)cc1`: the inhibition is, setting by setting: (PRVABC59, Concentration 49.5 uM, Number of replicates 2.0, Standard deviation 1.6827651888895978 %) 30.1%; (PRVABC59, Concentration 99.01 uM, Number of replicates 2.0, Standard deviation 1.553741884480168 %) 42.7%; (PRVABC59, Concentration 198.0 uM, Number of replicates 2.0, Standard deviation 1.4828704414225533 %) 51.4%.

For orientation: inhibition means the share of the control response that was lost under treatment.
